PubChem BioAssay (NCI)
“And” between values parts separate entries of the source, which are not always exact repeats. Equal values may be shown once. The panel holds about 79,000 compounds, 15% with a hit somewhere; the sample as a whole holds those more often. Rule as the data show it: active = growth inhibition above about 70%; inactive = the rest.

What was measured:
[1] = NCI Yeast Anticancer Drug Screen. Data for the rad50 strain (AID 155);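 also: 0% = growth of vehicle-only cultures of the same strain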; conditions: S. cerevisiae rad50 strain growth inhibition; at 50.0 µM; hits give high values
Method in brief: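 Compounds were tested on a yeast strain with an engineered DNA damage repair alteration; the reported value is growth inhibition normalised to vehicle treatment.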

[2] = NCI Yeast Anticancer Drug Screen. Data for the mec2-1 strain (AID 157); conditions: S. cerevisiae mec2-1 strain, at 50.0 µM, hits give high values
Method in brief: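 Compounds were applied to mec2-1 yeast cells. Their growth was then compared with that of vehicle-treated cultures to give growth inhibition.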

[3] = NCI Yeast Anticancer Drug Screen. Data for the sgs1 mgt1 strain (AID 161);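 also: 0% = growth of cultures given vehicle only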; conditions: S. cerevisiae sgs1 mgt1 strain, at 50.0 µM, hits give high values
Method in brief: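 Growth of a repair-deficient yeast mutant was monitored after compound treatment and expressed as inhibition relative to vehicle-treated cultures.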

[4] = NCI Yeast Anticancer Drug Screen. Data for the cln2 rad14 strain (AID 165);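 also: 0% = growth equal to vehicle treated cultures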; conditions: S. cerevisiae cln2 rad14 strain, at 50.0 µM, hits give high values
Method in brief: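 Strain: cln2 rad14 yeast, altered in cell cycle control and DNA damage repair. Read-out: growth inhibition vs vehicle.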

[5] = NCI Yeast Anticancer Drug Screen. Data for the bub3 strain (AID 167); conditions: S. cerevisiae bub3 mutant strain, at 50.0 µM, hits give high values
Method in brief: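 Growth of a checkpoint-deficient yeast mutant is measured after compound exposure. Values represent inhibition relative to vehicle.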

[6] = NCI Yeast Anticancer Drug Screen. Data for the mlh1 rad18 strain (AID 175); conditions: S. cerevisiae mlh1 rad18 strain growth inhibition; at 50.0 µM; hits give high values
Method in brief: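 A repair-deficient yeast strain is exposed to test compound, and growth is scored relative to vehicle-treated controls.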

Measured: growth inhibition

OC(CBr)C(O)C(O)C(O)CBr (configuration not stated)
inactive: [1] 13.9% and 16.8% | [2] 7.6% and -4.25% | [3] 4.15% and -11.3% | [4] 8.75% and -9.4% | [5] -10.8% and 0.2% | [6] -13% and -11.9%

CC(=O)Nc1cccc2c1C(=O)OC2=O
inactive: [1] 8.65% and 1.9% | [2] -3.9% and -0.15% | [3] 5.05% and -16.7% | [4] -6.3% and -20.6% | [5] -1.9% and -0.8% | [6] -8.1% and -4.7%

O=C1OCC/C1=C\c1ccco1
inactive: [1] 9.55% and -9.2% | [2] 2.2% and 3.9% | [3] 6.15% and 9.15% | [4] -19.1% and 10.9% | [5] -6.75% and 17.9% | [6] 10.3% and -6.35%

NNC(=O)NC(N)=O
inactive: [1] -48.6% and -20.2% | [2] -26.1% and -25.7% | [3] -27.2% and -9.95% | [4] -20.4% and -17.9% | [5] 1.2% and -27.1% | [6] -4.3% and -22.3%

O=C(Nc1ccccc1)C1CCCCC1CO (configuration not stated)
inactive: [1] 18.9% and 7.15% | [2] 5.95% and 17.4% | [3] 9.95% and 22.1% | [4] 7% and 7.1% | [5] 2.65% and -6.15% | [6] 5.95% and 31.8%

COc1c2c(cc(O)c1C(C)=O)OC(C)(C)C=C2
inactive: [1] -4.8% and 16.6% | [2] -37.5% and -36.5% | [3] -11.6% and 16% | [4] -14.9% and 11.6% | [5] -12.1% and 18.1% | [6] -15% and 5.85%

Cn1c(=O)c(Br)cn(C2OC(CO)C3OC32)c1=O (configuration not stated)
inactive: [1] -6.35% and -9.05% | [2] -0.8% and -4.2% | [3] 18.1% and 4.9% | [4] -19.4% and -15.4% | [5] 25.4% and -4.1% | [6] 4.15% and -0.65%

O=C1CCOC2=C1COC2=O
inactive: [1] -30.7% and 9.5% | [2] -6.05% and 17.6% | [3] -2.4% and -0.6% | [4] -25.6% and 12.3% | [5] -7.95% and 19.6% | [6] -1.2% and 16.6%

COc1ccc(-c2[nH]c(=O)n(C3OC(CO)C(O)C(O)C3O)c(=O)c2C#N)cc1 (configuration not stated)
inactive: [1] 7.65% and 19.9% | [2] 5.4% and 6.1% | [3] -8.55% and 1.1% | [4] 36.9% and 13.5% | [5] 6.95% and 7.6% | [6] -78.4% and -59%

OCC1OCOC2C(CO)OCOC12 (configuration not stated)
inactive: [1] -9.2% and -8.3% | [2] -21.4% and -3.75% | [3] -9.95% and 15.6% | [4] 0.65% and -36.2% | [5] -13.8% and -4.7% | [6] -4.7% and -3.1%

C=CCSC1=NC(=O)C(CCCC)C(=O)N1C (configuration not stated)
inactive: [1] 7.75% and -1.7% | [2] 2.65% and 7.25% | [3] 4.25% and 6.3% | [4] -35.5% and -24.9% | [5] -22% and 7.5% | [6] 10.8% and 7.5%

O=C(NC(Cc1ccccc1)C(=O)O)OCc1ccccc1 (configuration not stated)
inactive: [1] 4.2% and 0.2% | [2] 23.9% and 6.9% | [3] 12.1% and 1% | [4] -9.35% and -1.55% | [5] 20.7% and -5.15% | [6] 14.7% and 16.9%

O=C(OCC(OC(=O)c1ccccc1)C(OC(=O)c1ccccc1)c1cnn(-c2ccccc2)n1)c1ccccc1 (configuration not stated)
inactive: [1] -24.1% and 4.05% | [2] 4.1% and 15.4% | [3] -34.4% and -11.9% | [4] -35% and -15.7% | [5] -10.8% and -1.55% | [6] -4.25% and 17.6%

COCc1cc(C)c(C#N)c(=O)[nH]1
inactive: [1] -2.35% and 9.35% | [2] 1.5% and 5.35% | [3] -5% and -8.7% | [4] 17.9% and -3.65% | [5] 13.3% and -7.55% | [6] -3.9% and 0.85%

CC1C(=O)c2cc3c(cc2CCN(C)Cc2c1ccc1c2OCO1)OCO3 (configuration not stated)
inactive: [1] 13.9% and 3.4% | [2] -16.4% and 5.75% | [3] -10.2% and 7.3% | [4] -3.65% and -3.7% | [5] -29.9% and -12.9% | [6] -31.8% and 14.6%

CCCCNC(=S)S
inactive: [1] -1.1% and -33.5% | [2] -19.8% and -30.9% | [3] 0.65% and -20.4% | [4] -7.65% and -14.2% | [5] 11% and -23.7% | [6] -6.9% and -22.5%

CCCCC(CC)CCC(C)OC(=O)CCl (configuration not stated)
inactive: [1] 15.4% and 0.5% | [2] -2.8% and -6.75% | [3] 2.5% and -19.6% | [4] -36.4% and -22.6% | [5] -6.25% and -15.2% | [6] -1.9% and 10.2%
